The record followed here is PubChem BioAssay (Tox21).

Molecules are shown by their SMILES. Unmarked numbers belong to inactive results. Records with an inconclusive call do not appear. Activity calls are given as the source filed them. Unless noted, the call rests on the fitted dose curve.

The nature of test [1]: Nuclear factor erythroid 2-related factor 2/antioxidant responsive element (Nrf2/ARE) small molecule agonists: qHTS cell viability counter screen in human keratinocytes (AID 1919968; active means well fitted curve in the direction sought with a large enough effect in the repeat runs; an effect the other way counts as inactive or inconclusive; further: nearly all actives have a fitted effect of over 55% in size). The procedure, abridged: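 Seed 1,500 KeratinoSens cells per well, then incubate 5 h at 37 C/5% CO2. Add compounds in DMSO and incubate 23 h. Add CellTiter-Fluor, wait 1 h and read fluorescence.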
On the technique in general: Quantitative high-throughput screening tests each substance at several concentrations.

Test [2] in a line: Nuclear factor erythroid 2-related factor 2/antioxidant responsive element (Nrf2/ARE) small molecule agonists: luciferase reporter gene qHTS assay in human keratinocytes (AID 1919969; further: nearly all actives have a fitted effect of over 35% in size). (Reporter assays use an easily measured gene product as a stand-in for the process of interest.)
For test [3], the target named is Gonadotropin-releasing hormone receptor (Homo sapiens) (UniProt P30968). Kind of test: Human gonadotropin-releasing hormone receptor (GnRHR) small molecule agonists, calcium flux assay in GnRHR-HEK293 cells (AID 1920063). Further: nearly all actives have a fitted effect of over 35% in size. In a few lines: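 Cells: HEK293 stably expressing human GnRHR. Steps: overnight (18 h) culture, 1 h calcium dye loading at 37 C, compound addition, kinetic fluorescence read at 480/540 nm. Each compound tested at 15 concentrations in triplicate.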
A general note: A change in cytosolic calcium serves as a functional read-out for many receptors and channels.

In test [4] the target is KiSS-1 receptor (Homo sapiens) (UniProt Q969F8). Kind of test: Human kisspeptin (KISS1R) small molecule agonists, calcium flux assay in KISS1R-HEK293 cells (AID 1920064; active means well fitted curve in the direction sought with a large enough effect in the repeat runs; an effect the other way counts as inactive or inconclusive). In a few lines:
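Cells plated and incubated 18 h; dye added, 1 h at 37 C; compounds in DMSO pinned in; signal read at 480/540 nm every second for 3 min. Each compound tested at 15 concentrations in triplicate.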

A short description of test [5]: G protein-coupled receptor (GPCR) small molecule agonists, calcium flux assay: HEK293 wild type cell line counter screen (AID 1920065). In a few lines:
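Counter-screen of the Tox21 10K library for non-specific calcium release: dye-loaded cells received compounds in DMSO and were monitored by kinetic fluorescence (480/540 nm, 3 min). Fifteen concentrations, run in triplicate.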

Test [6] in a line: p53 small molecule agonists, cell-based qHTS assay with human liver microsomes (AID 1963577).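 Further: p53 response element beta-lactamase reporter cells with liver microsomes plus NADPH.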 In a few lines:
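p53RE-bla cells; 5 h settle, 37 C/5% CO2; cpd + HLM 0.5 mg/mL + NADPH 0.5 mg/mL (final); 16 h 37 C; LiveBLAzer 2 h RT dark; fluorescence readout.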

Test [7] can be described thus: p53 small molecule agonists, cell-based qHTS assay with rat liver microsomes (AID 1963578). In a few lines:
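Rat liver microsome activation: microsomes 0.5 mg/mL, NADPH 0.5 mg/mL final; p53RE-bla cells, 16 h 37 C; LiveBLAzer readout, 2 h RT dark.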

Test [8] in a line: p53 small molecule agonists, cell-based qHTS assay with human liver microsomes: qHTS cell viability counter screen (AID 1963579). Further: nearly all actives have a fitted effect of over 45% in size. In a few lines:
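Luminescent CellTiter-Glo read-out, 30 min at room temperature, gauged cytotoxicity in p53RE-bla cells exposed 16 h at 37 C to DMSO-dissolved compounds with metabolic activation by human liver microsomes and NADPH, each 0.5 mg/mL final.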

The nature of test [9]: p53 small molecule agonists, cell-based qHTS assay with rat liver microsomes: qHTS cell viability counter screen (AID 1963580). Further: nearly all actives have a fitted effect of over 45% in size. The procedure, abridged:
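Viability is assessed in parallel with the p53 reporter read: HCT-116 p53RE-bla cells receive compounds plus rat microsomes and NADPH (0.5 mg/mL final apiece), incubate 16 h at 37 C, and then CellTiter-Glo luminescence is recorded.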

Test [10] can be described thus: p53 small molecule agonists, cell-based qHTS assay: qHTS cell viability counter screen (AID 1963581). Further: nearly all actives have a fitted effect of over 45% in size. In a few lines:
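Cells: HCT-116 with p53 response element-driven beta-lactamase. Treatment: 16 h, 37 C, compounds in DMSO. Read: CellTiter-Glo luminescence after 30 min RT.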

Test [11] can be described thus: p53 small molecule agonists, cell-based qHTS assay (AID 1963582; active means well fitted activation curve with a large enough effect in the signal ratio in the repeat runs, not every such curve was filed as active; the % refers to the signal ratio). In a few lines:
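Quantitative HTS in p53RE-bla cells: after a 5 h settling period, compounds delivered in DMSO were left on cells for 16 h at 37 C, and reporter induction was measured as fluorescence following 2 h substrate loading.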

Test [12] in a line: cAMP Responsive Elements (CRE) small molecule agonists, cell-based qHTS assay (AID 1963590). The procedure, abridged: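 Agonist mode qHTS in CRE-bla HEK 293T cells: compounds dosed from DMSO for 3 h at 37 C/5% CO2, followed by LiveBLAzer B/G FRET substrate for 2 h at room temperature.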
A short description of test [13]: cAMP Responsive Elements (CRE) small molecule antagonists, cell-based qHTS assay (AID 1963591; active means well fitted inhibition curve with a large enough effect in the signal ratio in the repeat runs, not every such curve was filed as active; the % refers to the signal ratio). The procedure, abridged: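 Antagonist mode: test compounds are co-incubated with the adenylyl cyclase activator NKH477 (0.25 uM final) on CRE-bla HEK293T cells for 3 h at 37 °C, followed by LiveBLAzer substrate loading.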
Test [14] deals with Beta-2 adrenergic receptor (Homo sapiens) (UniProt P07550). Kind of test: Adrenergic beta2 receptor (ADRB2) small molecule antagonists, cell-based qHTS assay (AID 1963592). Further: series mostly up to about 92 µM; nearly all actives have a fitted effect of over 50% in size. In a few lines: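 Cells (CHO, stable ADRB2 overexpression) incubated 18-20hr at 37C; compounds added from DMSO; agonist mix (1nM isoproterenol, 100uM IBMX, 25uM Ro-20-1724) added; 0.5hr RT; d2-cAMP and anti-cAMP-cryptate added; 1hr RT; 665/615 nm read.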

In test [15] the target is D(2) dopamine receptor (Homo sapiens) (UniProt P14416). In words: Dopamine D2 receptor (DRD2) small molecule agonists, cell-based qHTS assay (AID 1963594). Further: nearly all actives have a fitted effect of over 35% in size. Further: potency means the concentration at half of the fitted maximal effect. In a few lines: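 HEK293 cells stably expressing human DRD2, pre-treated with PDE inhibitor Ro20-1724 (0.1 mM final) and compound 10 min at room temperature, then stimulated with NKH477 (200nM […]) for 30 min. cAMP read by HTRF (665/620 nm).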

Test [16] shares this target. Kind of test: Dopamine D2 receptor (DRD2) small molecule antagonists, cell-based qHTS assay (AID 1963595; active means well fitted inhibition curve with a large enough effect in the signal ratio in the repeat runs, with a control signal flat; the % refers to the signal ratio). In a few lines:
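Cells were plated and grown for 24 h at 37 °C. Ro20-1724 (0.1 mM final) went in first, then compound for 10 min. NKH477 (200 nM) with quinpirole (12 nM) followed for 30 min at RT, then HTRF detection reagents for 1 h.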

Test [17] concerns the target 5-hydroxytryptamine receptor 2A (Homo sapiens) (UniProt P28223). In words: 5-hydroxytryptamine receptor 2A (HTR2A) small molecule agonists, cell-based qHTS assay (AID 1963587). Further: nearly all actives have a fitted effect of over 30% in size. In a few lines:
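CHO cells stably expressing human HTR2A, plated 18 h, loaded with calcium dye 1 h at 37 C. Agonist mode: compounds added and intracellular calcium fluorescence recorded kinetically for 2 min at 1 sec intervals.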

For test [18], the target named is Muscarinic acetylcholine receptor M1 (Homo sapiens) (UniProt P11229). In words: Cholinergic receptor muscarinic 1 (CHRM1) small molecule agonists, cell-based qHTS assay (AID 1963589). Further: nearly all actives have a fitted effect of over 35% in size. In a few lines:
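Agonist-mode qHTS in CHO cells stably carrying human muscarinic M1. Intracellular calcium is tracked by fluorescence every second after compound transfer; each compound runs at 15 concentrations in three independent runs.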

For test [19] the target is unchanged. Kind of test: Cholinergic receptor muscarinic 1 (CHRM1) small molecule antagonists, cell-based qHTS assay (AID 1963588). Further: nearly all actives have a fitted effect of over 40% in size. The procedure, abridged:
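CHRM1-CHO calcium-flux assay, antagonist mode. Cells were seeded 18 h, dye-loaded 1 h at 37 C and given compound for 5 min at RT, then acetylcholine was added at 50nM. FDSS fluorescence was read 3 min; 15 concentrations, three runs.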

The target of test [20] is 5-hydroxytryptamine receptor 2A (Homo sapiens) (UniProt P28223). Kind of test: 5-hydroxytryptamine receptor 2A (HTR2A) small molecule antagonists, cell-based qHTS assay (AID 1963586). Further: nearly all actives have a fitted effect of over 45% in size. The procedure, abridged: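 Antagonist-mode intracellular calcium assay: DOI (4 nM) added after 5 min compound pre-incubation at room temperature to dye-loaded HTR2A-CHO cells. Fluorescence followed for 3 min, sampled every second.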
Chain of 5-hydroxytryptamine receptor 2A (Homo sapiens) (P28223 whole entry, looked up): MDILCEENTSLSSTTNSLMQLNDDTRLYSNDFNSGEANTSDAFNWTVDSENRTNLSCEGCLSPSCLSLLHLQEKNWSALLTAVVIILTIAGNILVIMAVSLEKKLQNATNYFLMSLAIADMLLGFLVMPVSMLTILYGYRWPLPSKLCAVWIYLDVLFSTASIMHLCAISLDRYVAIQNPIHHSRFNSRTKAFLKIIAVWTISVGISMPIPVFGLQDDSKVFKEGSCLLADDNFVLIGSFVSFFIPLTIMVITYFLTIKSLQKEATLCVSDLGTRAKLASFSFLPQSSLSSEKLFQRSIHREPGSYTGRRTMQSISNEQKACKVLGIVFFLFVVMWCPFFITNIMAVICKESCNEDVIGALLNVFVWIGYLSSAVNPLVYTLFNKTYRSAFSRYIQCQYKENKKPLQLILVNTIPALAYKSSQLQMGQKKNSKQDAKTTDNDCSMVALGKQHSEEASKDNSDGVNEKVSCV

Chain of KiSS-1 receptor (Homo sapiens) (Q969F8 whole entry, looked up): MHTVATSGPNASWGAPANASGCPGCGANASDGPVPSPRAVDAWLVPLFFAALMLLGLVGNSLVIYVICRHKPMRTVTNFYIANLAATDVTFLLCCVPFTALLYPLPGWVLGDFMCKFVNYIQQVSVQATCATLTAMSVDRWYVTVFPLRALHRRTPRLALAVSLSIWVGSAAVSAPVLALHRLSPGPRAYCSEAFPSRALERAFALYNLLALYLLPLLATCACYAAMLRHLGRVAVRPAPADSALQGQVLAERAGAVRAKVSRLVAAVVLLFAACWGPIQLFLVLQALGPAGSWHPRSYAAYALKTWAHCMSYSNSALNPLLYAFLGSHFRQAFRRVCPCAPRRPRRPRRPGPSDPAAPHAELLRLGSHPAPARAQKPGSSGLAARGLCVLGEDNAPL
Chain of D(2) dopamine receptor (Homo sapiens) (P14416 whole entry, looked up): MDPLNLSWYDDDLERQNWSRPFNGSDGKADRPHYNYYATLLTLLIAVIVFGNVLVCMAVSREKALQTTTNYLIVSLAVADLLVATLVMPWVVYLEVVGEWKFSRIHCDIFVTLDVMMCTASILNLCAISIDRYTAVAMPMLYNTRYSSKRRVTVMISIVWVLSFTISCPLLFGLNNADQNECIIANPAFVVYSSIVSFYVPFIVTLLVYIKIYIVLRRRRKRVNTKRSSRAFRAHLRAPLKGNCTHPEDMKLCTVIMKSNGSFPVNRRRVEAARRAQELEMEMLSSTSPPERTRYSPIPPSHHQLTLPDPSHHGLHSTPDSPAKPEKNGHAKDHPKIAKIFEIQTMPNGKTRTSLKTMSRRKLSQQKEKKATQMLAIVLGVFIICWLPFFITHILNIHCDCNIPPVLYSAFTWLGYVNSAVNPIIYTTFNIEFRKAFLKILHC
Chain of Muscarinic acetylcholine receptor M1 (Homo sapiens) (P11229 whole entry, looked up): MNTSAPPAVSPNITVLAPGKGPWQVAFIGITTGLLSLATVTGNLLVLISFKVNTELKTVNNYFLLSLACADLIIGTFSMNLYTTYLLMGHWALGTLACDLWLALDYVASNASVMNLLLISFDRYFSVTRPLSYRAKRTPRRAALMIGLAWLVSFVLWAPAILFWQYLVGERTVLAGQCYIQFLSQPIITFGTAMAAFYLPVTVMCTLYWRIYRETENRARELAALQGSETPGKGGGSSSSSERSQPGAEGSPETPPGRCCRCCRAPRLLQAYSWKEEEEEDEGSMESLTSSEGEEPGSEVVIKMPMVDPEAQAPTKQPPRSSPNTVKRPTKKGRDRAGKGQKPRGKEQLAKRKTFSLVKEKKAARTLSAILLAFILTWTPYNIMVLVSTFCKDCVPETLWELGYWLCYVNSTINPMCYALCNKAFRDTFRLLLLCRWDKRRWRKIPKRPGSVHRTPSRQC
Chain of Beta-2 adrenergic receptor (Homo sapiens) (P07550 whole entry, looked up): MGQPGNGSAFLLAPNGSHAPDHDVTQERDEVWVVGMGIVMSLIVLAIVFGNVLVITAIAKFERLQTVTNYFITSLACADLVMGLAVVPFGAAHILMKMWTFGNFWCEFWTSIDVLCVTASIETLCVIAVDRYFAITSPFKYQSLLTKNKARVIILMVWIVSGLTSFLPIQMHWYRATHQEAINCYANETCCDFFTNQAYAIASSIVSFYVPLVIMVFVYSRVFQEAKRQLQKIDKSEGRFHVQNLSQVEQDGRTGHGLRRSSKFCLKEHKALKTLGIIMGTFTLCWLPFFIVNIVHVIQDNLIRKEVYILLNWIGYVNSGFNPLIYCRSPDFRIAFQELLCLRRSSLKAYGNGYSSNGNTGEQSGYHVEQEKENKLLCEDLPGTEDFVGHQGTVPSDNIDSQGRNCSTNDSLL
Chain of Gonadotropin-releasing hormone receptor (Homo sapiens) (P30968 whole entry, looked up): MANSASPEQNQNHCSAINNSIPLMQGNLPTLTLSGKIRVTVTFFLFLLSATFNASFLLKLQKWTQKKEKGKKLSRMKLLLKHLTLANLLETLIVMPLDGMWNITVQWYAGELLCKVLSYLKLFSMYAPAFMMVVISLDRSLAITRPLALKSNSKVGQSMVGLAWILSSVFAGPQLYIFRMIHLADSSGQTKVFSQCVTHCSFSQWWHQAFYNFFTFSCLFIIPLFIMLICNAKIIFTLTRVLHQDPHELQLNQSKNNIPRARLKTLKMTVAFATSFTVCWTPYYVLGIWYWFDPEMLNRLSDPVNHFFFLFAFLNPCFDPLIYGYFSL

Consider `C=C(Cl)Cl`, for which the Potency entry in test [1], in [2], in test [3], in [4], in test [5] and in [6] was “inactive” in each case. Also, the Potency entry in test [7], in [8], in test [9], in [10], in [11] and in test [12] was “inactive” in each case. For the same molecule, the Potency entry in test [13], in [14], in [15] and in test [16] was “inactive” each time.
For `CCSC(=O)Cl`, the Potency entry in test [1], in test [2], in test [3], in test [4], in test [5] and in test [6] was “inactive” in each case. Moreover, the Potency result in test [7], in [8], in test [9], in test [10], in [11] and in [17] was “inactive” each time. The Potency result in [18], in [12], in test [13], in test [14] and in [16] was “inactive” each time.
As for `CC1NCCOC1c1ccccc1` (stereo not drawn), the Potency result in test [1], in [2], in test [3], in test [4], in test [5] and in test [6] was “inactive” each time. In addition, the Potency result in [7], in test [8], in test [9], in test [10], in [11] and in test [19] was “inactive” in each case. In addition, the Potency result in [18], in test [12], in [14] and in test [16] was “inactive” each time. For the same molecule, the Potency in [15] was 14.1 µM (active).
`CO/C=C(/C(=O)OC)c1ccccc1COc1cccc(C(F)(F)F)n1`: the Potency result in test [1], in test [2], in [3], in [4], in test [5] and in [6] was “inactive” in each case. Moreover, the Potency entry in test [7], in test [8], in test [9], in test [10], in [20] and in test [17] was “inactive” in each case. Moreover, the Potency entry in test [19], in test [18], in [12], in [14], in test [15] and in [16] was “inactive” throughout.
For `ClC=C(Cl)Cl`, the Potency result in [1], in test [2], in test [3], in test [4], in test [5] and in test [6] was “inactive” in each case. For the same molecule, the Potency entry in test [7], in test [8], in test [9], in test [10], in [11] and in test [19] was “inactive” throughout. Also, the Potency entry in [12], in [13], in test [14], in test [15] and in test [16] was “inactive” each time.
Regarding `Cc1c([N+](=O)[O-])c(C)c([N+](=O)[O-])c(C(C)(C)C)c1[N+](=O)[O-]`, the Potency result in [1], in [2], in [3], in test [4], in test [5] and in test [6] was “inactive” in each case. For the same molecule, the Potency result in [7], in test [8], in test [9], in test [10], in [20] and in test [17] was “inactive” throughout. Also, the Potency entry in test [19], in test [14], in test [15] and in [16] was “inactive” in each case.
For `O=NN1CCN(N=O)CC1`, the Potency entry in test [1], in test [2], in [3], in [4], in test [5] and in [6] was “inactive” each time. The Potency entry in [7], in [8], in test [9], in test [10], in [20] and in test [17] was “inactive” in each case. Also, the Potency result in test [18], in [12], in test [13], in test [14] and in [15] was “inactive” each time.
